Most compounds without a hit are left out; they make up all but 2.3% or so of the library.
GLD-1 TGE inh = GLD-1-TGE RNA interaction inhibition (C. elegans); purified GLD-1 + fluorescein TGE RNA, fluorescence polarization; inhibition, % at 5.96 µM; hit rate 0.44% among 320,000; AID 2280;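 active means percent inhibition above a per-plate cutoff, the plate mean of test compounds plus 3 SD, cut at about 30% in these data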;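 further: 0% = DMSO wells with GLD-1 and probe and 100% = wells lacking GLD-1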
Target sequence (Q17339 whole entry, looked up): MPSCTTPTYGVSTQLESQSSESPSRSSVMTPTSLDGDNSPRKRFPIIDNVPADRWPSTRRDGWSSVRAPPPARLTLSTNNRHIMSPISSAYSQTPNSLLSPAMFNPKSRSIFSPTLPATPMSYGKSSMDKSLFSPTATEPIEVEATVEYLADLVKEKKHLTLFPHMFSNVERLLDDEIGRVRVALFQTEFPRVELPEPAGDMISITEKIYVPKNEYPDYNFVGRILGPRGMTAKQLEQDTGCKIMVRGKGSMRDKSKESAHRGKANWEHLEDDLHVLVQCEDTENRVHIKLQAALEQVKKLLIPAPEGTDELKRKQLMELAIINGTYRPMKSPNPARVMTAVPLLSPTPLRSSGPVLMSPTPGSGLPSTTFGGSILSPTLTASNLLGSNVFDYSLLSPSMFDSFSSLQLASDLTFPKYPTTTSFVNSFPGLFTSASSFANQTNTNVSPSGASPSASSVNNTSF
Bcl-xL primary = Bcl-xL (human) inhibition. inhibition, % at 10.9 µM. GST-Bcl-xL / FITC-Bim BH3 peptide fluorescence polarization. hit rate 0.7% among 320,000;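 active means inhibition above the mean of all tested compounds plus 3 SD, cutoff set per campaign, cut at about 30% in these data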;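 further: 0% = DMSO wells and 100% = unlabeled Bim-BH3 peptide competitor; inhibitors lower millipolarization by displacing the labeled peptide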
Bim-Mcl-1 = inhibitors of Bim-Mcl-1 interaction, human; Q07820; Bead-based flow cytometry, Bim peptide-Mcl-1 binding; inhibition, % at 10 µM; hit rate 0.1% among 190,000; AID 1009; in the data active means inhibition above about 40%;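 further: 0% = no compound tracer wells and 100% = peptide blocker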
MCL1 BIM primary = inhibitors of human MCL1 binding to BIM-BH3 peptide. AID 2057. GST-MCL1 / FITC-Bim-BH3 fluorescence polarization. Q07820. inhibition, % at 10.9 µM. hit rate 0.68% among 320,000;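 active means inhibition above the mean inhibition of all tested compounds plus 3 SD, set per campaign, cut at about 40% in these data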;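 further: 0% = DMSO wells and 100% = unlabeled Bim-BH3 peptide control; higher means more loss of mP so more displacement of Bim peptide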
Mcl1 Bid PPI = disrupts binding of human Mcl-1 to Bid peptide; Q07820; TR-FRET Mcl-1/Bid-Dy647 peptide binding, 1536-well; inhibition, % at 21.7 µM; hit rate 0.97% among 220,000; AID 1021;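 active means compounds that cut the binding signal by more than half at the single screening dose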;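 further: His-tagged Mcl-1 with europium anti-His antibody binding Bid BH3 peptide; 0% = Mcl-1 plus peptide wells and 100% = peptide-only wells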
Mcl1 Noxa PPI = disrupts binding of human Mcl-1 to Noxa peptide | Q07820 | TR-FRET Mcl-1/Noxa peptide binding, 2 h | inhibition, % at 21.7 µM | hit rate 1.5% among 220,000 | AID 1022;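 active means compounds that cut the protein-peptide binding signal by more than 50% relative to plate controls in a single-dose test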;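 further: His-tagged Mcl-1 with rhodamine Noxa BH3 peptide and terbium anti-His antibody; 0% = Mcl-1 plus Noxa peptide wells and 100% = peptide-only wells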
Numbers without * were called inactive; x = not tested or not shown; ! = not active in a repeat.

SMILES | GLD-1 TGE inh | Bcl-xL primary | Bim-Mcl-1 | MCL1 BIM primary | Mcl1 Bid PPI | Mcl1 Noxa PPI
CC(C)C(NC(=O)c1ccccc1)C(=O)N1CCCCCC1 (stereo not given) | -1 | 2 | x | -2 | x | x
ClCC1=Nc2cccc3cccc(c23)N1 | -1 | 13 | x | 19 | -75 | 58*
CCOc1ccc(N/C(N)=N/c2nc(CSc3nnnn3-c3ccccc3)cc(=O)[nH]2)cc1 | -2 | 5 | x | 13 | 18 | 23
Cc1ccc2c(c1)N/C(=C(\C=C(/Cl)[N+](=O)[O-])[N+](=O)[O-])N2 | -9 | 1 | 0 | 5 | 10 | 59*
CCN(CCO)c1ccc(-n2c(N)c(C(=O)OC)c3nc4ccccc4nc32)cc1 | 0 | 5 | -2 | 5 | 6 | 52*
COC(=O)CSc1nc(-c2ccc(C)cc2)c2c(c1C#N)CCCC2 | -4 | 7 | -6 | -3 | 61* | -17
O=C(/C=C/N1CCOCC1)c1coc2ccccc12 | -30 | -21 | -1 | -22 | 71* | -3
CCC1(C)SC(N)=NN1C(C)=O (stereo not given) | 2 | 1 | -1 | 10 | -48 | -9
CCc1ccc(NC(=S)NC2CC3CCC(C2)N3Cc2ccco2)cc1 (stereo not given) | 12 | -2 | -5 | -1 | 96* | 4
O=C(c1ccco1)N1CCN(C(=O)c2cc(-c3ccccn3)nc3ccc(Cl)cc23)CC1 | 9 | 40* | 0 | 37 | -6 | 64*
O=C(O)/C=C/C(=O)Nc1ccc(N2CCOCC2)nc1N1CCOCC1 | 29 | 39* | x | 31 | -13 | 36
CCOC(=O)c1c(CC(C)C)csc1NC(=O)COC(=O)c1cc(OC)c(OC)cc1[N+](=O)[O-] | 5 | 3 | -7 | 7 | 8 | -1
Cc1cccc(NC(=O)COC(=O)c2cccc3c2C(=O)c2ccccc2C3=O)c1C | 1 | 16 | 1 | 8 | -8 | 5
O=C1CSC(c2cccnc2)N1c1ccc(Cl)cc1 (stereo not given) | 7 | -1 | 0 | 1 | 79* | 0
CC(OC(=O)c1cccc(N2C(=O)c3ccccc3C2=O)c1)C(=O)Nc1ccc(N(C)C)cc1 (stereo not given) | 3 | -1 | -4 | 12 | 40 | 76*
Cc1ccc(C(=O)NC(=S)Nc2ccc(-c3ccc(CO)o3)cc2)cc1 | 0 | 3 | -1 | 17 | 13 | 26
COc1ccc(-c2nn(-c3ccccc3)cc2/C=N/Nc2ccc(S(N)(=O)=O)cc2[N+](=O)[O-])cc1OC | -4 | 7 | 0 | -6 | -57 | 51*
CC12CCC(=O)N1C(C(=O)OCC(=O)Nc1sccc1C#N)CS2 (stereo not given) | 22 | 40* | 1 | 35 | 1 | 37
CCc1ccc[n+](-c2[nH]c(=O)sc2/C=N/N=C(\N)[O-])c1 | 4 | 3 | x | 0 | -29 | 13
CC1CCCCN1C(=O)COC(=O)C1CCN(S(=O)(=O)c2c(Cl)cccc2Cl)CC1 (stereo not given) | -3 | -7 | x | -18 | x | x
CCOc1ccc(C2C=C(c3ccccc3)Nc3ncnn32)cc1 (stereo not given) | 37* | 46* | 0 | 46* | -88 | 12
COc1cccc(C2=CC(c3ccccc3)n3ncnc3N2)c1 (stereo not given) | 51* | 39* | 4 | 41* | -1 | 34
O=C(CSCc1ccc(Cl)cc1)N/N=C/c1ccc(OCC(=O)Nc2ccccc2)cc1 | 8 | 3 | 3 | 5 | 58* | 6
Cc1c(C)n(Cc2ccccc2)c2ccc(C(=O)OCCN(C)C)cc12 | 8 | -3 | -3 | -11 | -22 | 26
CC(=O)Nc1ccc2nc(NC(=O)c3cccs3)sc2c1 | -7 | 8 | x | 7 | -47 | 14
SMILES | GLD-1 TGE inh | Bcl-xL primary | Bim-Mcl-1 | MCL1 BIM primary | Mcl1 Bid PPI | Mcl1 Noxa PPI
CC(=O)Nc1nonc1-c1nc2ccccc2n1N(C(C)=O)C(C)=O | 8 | 12 | 2 | 16 | -36 | 52*
COc1ccc(-c2ccnc3nc(-n4cccc4)nn23)cc1 | 1 | -8 | -3 | -2 | 14 | 51*
O=C(NCc1ccco1)Nc1ccc(OC(F)(F)F)cc1 | 1 | 30* | x | 31 | -8 | 1
Cc1sc2ncnc(OCC(=O)Nc3ccc4c(c3)OCCO4)c2c1C | 2 | 1 | 1 | -5 | 99* | -5
CN(C)c1ccc(N=Cc2ccco2)cc1 | 3 | 11 | 9 | 23 | -77 | 47
CCCCOc1ccc(C(=O)N/C(=C\c2ccc([N+](=O)[O-])cc2)C(=O)OCc2ccco2)cc1 | 1 | 0 | 58* | -6 | -8 | 7
O=C1c2ccccc2C(=O)c2c1cccc2N1CCCC1 | 6 | 16 | -2 | 21 | -60 | 17
COc1ccccc1S(=O)(=O)N1CCN(S(=O)(=O)c2ccccc2C#N)CC1 | 4 | -1 | x | -5 | x | x
COc1ccc(/C=N/Nc2ccc([N+](=O)[O-])cc2)cc1O | -21 | -52 | x | -76 | x | x
O=c1c2cc(N3CCOCC3)ccc2[nH]c(=S)n1Cc1ccc(Cl)cc1 | 3 | 0 | -10 | 7 | 5 | 20
Cc1ccc(NC(=O)CN2c3cccc4cccc(c34)S2(=O)=O)cc1 | 3 | x | x | x | x | x
Clc1cccc(CON/C=N/c2ncnc3sccc23)c1 | 9 | 4 | 0 | 3 | 2 | 5
O=C(Nc1ccc(CN2CCOCC2)cc1)c1ccc(-c2cccc(Cl)c2)o1 | 1 | 6 | -3 | 4 | -30 | -8
FC(F)(F)c1nc(-c2cccs2)ncc1-c1nnnn1-c1ccc(Cl)cc1 | 5 | 4 | 0 | -1 | 65* | 3
O=C(Nc1nnc(-c2ccccc2Cl)o1)c1cc2cc([N+](=O)[O-])ccc2s1 | x | x | -2 | x | 35 | 55*
N#Cc1c(-c2ccco2)cc(-c2ccc(F)cc2)nc1N | -9 | -6 | 0 | -10 | 5 | 65*
Cn1c(/N=C/c2c(O)ccc3ccccc23)nc2ccccc21 | 5 | 36* | 2 | 34 | 56* | 23
Cc1cnc(C(=O)OCC(=O)N2CCN(S(=O)(=O)c3ccc(Cl)cc3)CC2)cn1 | 9 | -6 | x | -4 | x | x
CCOC(=O)c1nc2sc3c(c2c(=O)n1C(C)C(=O)OCC)CCCC3 (stereo not given) | 2 | 5 | -5 | 6 | -23 | 7
COc1cc(/C=C2\SC(=Nc3ccc(O)cc3)NC2=O)cc(OC)c1O | -49 | 10 | 0 | 21 | -31 | 62*
Cc1ccc(NC(=O)CN2C(=O)S/C(=C\c3cccn3-c3cccc(C(=O)O)c3)C2=O)c(C)c1 | -4 | 0 | 4 | 1 | 45 | 93*
CCOC(=O)c1ccccc1NC(=O)COC(=O)CN1C(=O)NC2(CCCC2)C1=O | 2 | 2 | x | 2 | x | x
O=C(Cc1c[nH]c2ccccc12)NC1(C(=O)NC2CCCC2)CCCCC1 | -5 | 2 | 0 | -6 | -32 | 3
O=c1c2ccccc2c(C=Nc2cccc(O)c2)c(O)n1-c1ccc2c(c1)OCO2 | 2 | -2 | -4 | 5 | 60* | 50
CCOc1ccc(NC(=O)Cc2c(C(=O)O)n(C)c3ccccc23)cc1 | 3 | 3 | x | -4 | x | x

Screens deposited in PubChem by several laboratories.
